In the first assay the target is VN1R2. Kind of assay: pooled miR-30 sensor sort-seq; sequence = guide strand. The settings on record: shRNA.
TTTACTTTCATCTCTGCCCACC: the sensor-assay potency score (higher = more potent) is -1.01.
On the same count and under the same terms, under TTCTTTGTGATGTTGTTGTTGC stands -0.241; under TACAAGACCAAAACGATGGAGC, -0.2; under TTATTGGATACAAAGCAGGAGA, -0.969.

For a further assay, the target named is VNN1. The description is as above. The note with it: shRNA.
With TAGAGGATAATATTAACCCGGA, the sensor-assay potency score (higher = more potent) is -0.217.
TTTCACTCAGCAACACCTCAGG yielded a sensor-assay potency score (higher = more potent) of -0.729.
TTATTATTCTTGCTTGTGCTGT had a sensor-assay potency score (higher = more potent) of -0.405.
Still for that read-out and setting: to TTACTGTTAAGACAGGTCCGGA belongs -1.14.
Turning to TTCTCAGACATTTTGTAGCTTA, the sensor-assay potency score (higher = more potent) was 0.132.
Same read-out and setting: to TTTCAAACCTGGTAGAAGCTGT belongs 0.475.
TTGACACCTGAAATTCTCCAGG: the sensor-assay potency score (higher = more potent) was -0.925.
The same measure, in the same setting: to TTAGCATTATTATTCTTGCTTG belongs -0.677.
The same measure, in the same setting: under TATCATAATGAAATGCTCTTGA stands 0.667; under TTTGCCACAACATAGATAGAGT, -0.809; under TATGGGTAGAGAGAGTCCCTGT, -0.516.
In the case of TTAAATGACAGCAGAGATCTTT, the sensor-assay potency score (higher = more potent) was determined as 0.464.

The target of the next assay is VNN2. Described as above. The note with it: shRNA.
The sequence TAATAATATGAATATTAGCAGG had a sensor-assay potency score (higher = more potent) of -1.34.
Same read-out and setting: under TTTCGGTAAGTAGCACTTCAGG stands -1.26; under TATACTACTGAAATAGCCCTTC, 0.854; under TAAATGACAGCAAAGCTCCTTT, 0.246.
Still for that read-out and setting: to TAAGTTATTGCTGAATTGCTGG belongs 0.0796.
On the same count and under the same terms, to TTAAATGACAGCAAAGCTCCTT belongs 0.199; to TTGCACTTCAGCATTGTGCAGA, -0.233; to TTCTTTTTGTAACATTCTGTAG, -1.08.
For TCTTCTTTTTGTAACATTCTGT, the sensor-assay potency score (higher = more potent) is -0.103.
Still for that read-out and setting: under TTTCAAATCTTGTAGAAGCAGT stands -0.249; under TATTGTATTGAAAGTAGCCATT, -1.45.
TTAGCAGGTAAGTTATTGCTGA: the sensor-assay potency score (higher = more potent) is -0.154.

The target in another assay is VWA2. The assay is described as above. The settings on record: shRNA.
TAGCCGTCCAGTCCTTCTGGAA had a sensor-assay potency score (higher = more potent) of -1.51.
AAAACCATCCTCTTGATTCTTG came in with a sensor-assay potency score (higher = more potent) of -0.0709.
Consider TTGAAAATGAATCCAAGGGGAA, for which the sensor-assay potency score (higher = more potent) was -0.607.
Still for that read-out and setting: under TAACAGAAACATGATGTCCACT stands -1.06; under TTTGCTTACATGGACTTCCTGG, 0.502.
On the same count and under the same terms, to TTTGGTTGAACAGATCCTGAGG belongs -0.36; to TTTGTCATAGATGTGCAGCAGG, -0.376; to TTTGAAAACCATCCTCTTGATT, -0.884.
On to TTTCTTTGCTTACATGGACTTC, for which the sensor-assay potency score (higher = more potent) was -1.06.
The sequence TAGACCATCACATGCTTTGGGC showed a sensor-assay potency score (higher = more potent) of -0.664.
Consider TCTCACAAAGCTCTGCATCTGA, for which the sensor-assay potency score (higher = more potent) is 0.327.
Same read-out and setting: to TTGCTTACATGGACTTCCTGGA belongs -0.0634.
Note: reference of the scale not given here.
